Test results published in PubChem BioAssay AID651644 (National Center for Advancing Translational Sciences (NCATS), 2012).
Screen size: about 360,000 compounds; about 750 (0.21%) were called active. About 2% were inconclusive and are not listed. Calls come from the whole dose curve; as a rule, active = well fitted falling curve with a large enough effect; inconclusive = small, poorly fitted or top-dose-only effect; inactive = no such curve, though single readings can be large or run the other way. The entries come from a sample that favours actives as a whole. A call without a number means that no potency is given here.
Potency is the fitted concentration of half-maximal effect.

Experiment: qHTS Assay for Inhibitors of the HIV-1 protein Vpr; note: nearly all actives have a fitted effect of over 50% in size
Conditions: S. pombe RE007 Vpr strain, BacTiter-Glo ATP luminescence, 24 h; series mostly up to 92.2 µM
Source text: Human immunodeficiency virus type 1 (HIV-1), the causative agent of AIDS, contains a protein called viral protein R (Vpr) that plays an important role in the viral life cycle and the pathogenesis of HIV-1.
These Vpr specific activities include cytoplasmic-nuclear shuttling, induction of cell cycle G2 arrest and cell killing. The cytoplasmic-nuclear shuttling is believed to participate in nuclear transport of the proviral integration complex (PIC). The cell cycle G2 arrest induced by Vpr is thought to suppress human immune functions by preventing T cell clonal expansion and to provide an optimized cellular environment for maximal levels of viral replication. In addition, Vpr induces apoptosis, which may contribute to the depletion of CD4 T cells in HIV-infected patients. Since the Vpr-specific activities have been linked to such clinical manifestation of AIDS as activation of viral replication, suppression of host immune responses and depletion of CD4+ T-lymphocytes, identification of new molecular probes that can inhibit the Vpr activities could potentially provide a new approach to reduce Vpr-mediated detrimental effects in HIV-infected patients, and thus prolong patient's lives. Currently, there are no anti-Vpr drugs.
A fission yeast (Schizosaccharomyces pombe) model system for the Vpr studies has been developed which measures HIV-1 Vpr-induced cell death. This assay will be used for to screen the NIH Molecular Libraries Small Molecule Repository (MLSMR) identify small molecule HIV-1 Vpr inhibitors.
NIH Chemical Genomics Center [NCGC]
NIH Molecular Libraries Probe Centers Network [MLPCN]
Assay Submitter (PI): Richard Zhao, University of Maryland
The fission yeast RE007 strain was used, which carries a single integrated copy of HIV-1 vpr gene in the yeast chromosome. The starting culture was frozen stock 100ul of yeast RE007 in 150ml of *PMG+AL medium, Incubation in 30 degree plus 99% humidity for 18 hours. Next day dispensed 2.5ul of PMG+AL medium in each well to 1536 well white solid plate, then 23nL compound were delivered to each well using a pin tool. Check OD for overnight culture and add cell density at 0.01 for each well, incubation in 30 degree plus 99% humidity for 24 hours. After add 5 ul of *BacTiter/Glo detect reagent to each well at room temperature for 5 minutes then to red out results with Viewlux CCD camera.
In the case of `CCC(c1nnc(SCC(=O)NNC(=O)c2ccccc2)n1Cc1ccccc1)N(C)C` (stereo not drawn), the Potency is reported as “inactive”.
For `O=C(COc1ccccc1Cl)Nc1ccccc1C(=O)NC1CC1`, the Potency was “inactive”.
In the case of `CCCn1cc(SCC(N)=O)c2ccccc21`, the Potency is reported as “inactive”.
In the case of `COC1=CC(=O)OC(c2ccc(OC)cc2)C1` (stereo not drawn), the Potency is reported as “inactive”.
With `CCOc1ccc(CCNC(=O)COC(=O)c2ccc(F)c(S(=O)(=O)N3CCOCC3)c2)cc1OCC` the Potency was “inactive”.
With `Cc1noc(C)c1S(=O)(=O)N(C)C[C@H]1Oc2ccc(NC(=O)C3CC3)cc2C(=O)N([C@H](C)CO)C[C@@H]1C` the Potency was “inactive”.
For `Oc1ccccc1CNc1ncc(Br)cc1Br`, the Potency was 35.5 µM (active).
In the case of `Cn1cnnc1SCC(=O)NNC(=O)COc1ccc(Br)cc1`, the Potency is reported as “inactive”.
With `Cc1cc(NC(=O)Cn2nc(C(F)(F)F)c3c2CCCC3)no1` the Potency was “inactive”.
With `Cc1ccc(NC(=O)[C@H](Cc2ccccc2)NC(=O)C2CCNCC2)cc1` the Potency was “inactive”.
In the case of `Cc1[nH]c(C)c(S(=O)(=O)N2CCC(C)CC2)c1C(=O)N1CCCC1`, the Potency is reported as “inactive”.
In the case of `CC(C)(C)S(=O)N1Cc2cc(C(=O)NCCCN3CCOCC3)nc(-c3cccc(-c4cc5ccccc5o4)c3)c2[C@H]1CCO` (stereo partly drawn), the Potency is reported as “inactive”.
With `O=C(Nc1ccc(Br)cn1)c1ccc([N+](=O)[O-])o1` the Potency was 17.8 µM (active).
With `O=C(NNC1CC(=O)N(c2cccc(Cl)c2)C1=O)c1cccnc1` (stereo not drawn) the Potency was “inactive”.
In the case of `Cc1[nH]nc(SCC(=O)NCC(C)C)c1[N+](=O)[O-]`, the Potency is reported as “inactive”.
With `CSCCC(NS(=O)(=O)c1ccc2c(c1)oc(=O)n2C)C(=O)NC1CCCc2ccccc21` (stereo not drawn) the Potency was “inactive”.
For `CC1(C)Cc2c(sc(NC(=O)C(=O)N3CCOCC3)c2C#N)CO1`, the Potency was “inactive”.
In the case of `CCOC(=O)C1=C(c2ccc(OC)cc2)C(=O)c2ccccc2C1=O`, the Potency is reported as 20 µM (active).
In the case of `Cc1cc(C)cc(NC(=O)Cn2cnc3c(nnn3Cc3ccc(F)cc3)c2=O)c1`, the Potency is reported as “inactive”.
In the case of `COc1cc(/C=N\NC(=O)c2nonc2N)c(OC)cc1Br`, the Potency is reported as “inactive”.
For `CN(C)C(CNC(=O)c1cc(Br)c(Br)s1)c1ccco1` (stereo not drawn), the Potency was “inactive”.
With `Cc1cccc(C(=O)Nc2ccccc2-c2nnn(CC(=O)Nc3ccc4c(c3)OCCO4)n2)c1` the Potency was “inactive”.
For `CC(=O)c1ccc(N2Cc3ccccc3C2)cc1`, the Potency was “inactive”.
With `CC(C)(C)C(=O)Nc1ccc(C(=O)N/N=C/c2ccccc2OC(=O)c2ccc(Cl)cc2Cl)cc1` the Potency was “inactive”.
For `O=C(CP(=O)(c1ccccc1)c1ccccc1)N1CCOCC1`, the Potency was “inactive”.
With `CN(C)C(=O)c1cccc(-c2cnc3sc(NCc4ccc5c(c4)OCO5)nn23)c1` the Potency was “inactive”.
In the case of `COc1ccc(C(C)NC(=O)C2CCCC2)cc1` (stereo not drawn), the Potency is reported as “inactive”.
With `COCCCNC(=O)C1CCN(c2ccc(N3CCOCC3)nn2)CC1` the Potency was “inactive”.
In the case of `CC(=O)c1cccc(-n2nnnc2SCC(=O)NNC(=O)C2CCCCC2)c1`, the Potency is reported as “inactive”.
With `COc1ccc(-c2csc3nc(-c4ccccc4F)oc(=O)c23)cc1OC` the Potency was “inactive”.
In the case of `O=C(Nc1ccccc1F)c1ccc(Cn2cc(Br)cn2)cc1`, the Potency is reported as “inactive”.
In the case of `CCc1cccc(C)c1NS(=O)(=O)c1cc(Br)cnc1N`, the Potency is reported as “inactive”.
In the case of `O=C(CN1CCc2cc3c(cc2C1)OCCCO3)Nc1ccccc1`, the Potency is reported as “inactive”.
In the case of `O=C(COc1coc(CN2CCN(c3ccccc3F)CC2)cc1=O)N1CCc2ccccc21`, the Potency is reported as “inactive”.
In the case of `COc1ccc(C(=O)NC2CC2)cc1OC1CCN(Cc2ccc(SC)cc2)CC1`, the Potency is reported as “inactive”.
In the case of `O=C(CC1C(=O)NCCN1Cc1ccc(-c2ccccc2)cc1)NCc1ccncc1` (stereo not drawn), the Potency is reported as “inactive”.
For `CCN(C(=O)COC(=O)/C=C/c1nc2ccccc2s1)C1CCS(=O)(=O)C1` (stereo not drawn), the Potency was “inactive”.
For `Cc1nnsc1C(=O)Nc1cccc(Cl)c1C`, the Potency was “inactive”.
With `CN(C)CC1Oc2ccccc2OC1(O)c1ccccc1` (stereo not drawn) the Potency was 10 µM (active).
In the case of `Cc1nonc1C(=O)N/N=C/c1ccc(O)cc1`, the Potency is reported as 25.1 µM (active).
With `S=C(Cc1ccc(Cl)cc1)N1CCOCC1` the Potency was “inactive”.
For `Cc1nn(C)c(C)c1S(=O)(=O)N1CCc2ccccc21`, the Potency was “inactive”.
In the case of `Cc1ccc(C)c(-n2cc(CN3CCN(C(=O)c4ncn[nH]4)CC3)c(-c3ccccc3)n2)c1`, the Potency is reported as “inactive”.
For `O=C(CN(CC1CCCO1)C(=O)CNS(=O)(=O)c1ccccc1)NCc1ccccc1` (stereo not drawn), the Potency was “inactive”.
For `O=C(O)c1ccc(N=NN2CCOCC2)cc1`, the Potency was “inactive”.
With `COc1ccc(C(=O)Nc2ccccc2C(=O)N/N=C/c2ccccc2OC)cc1` the Potency was 35.5 µM (active).
In the case of `Cc1ccc(S(=O)(=O)NCC(=O)N(CC(=O)NC(C)(C)C)Cc2cccs2)cc1`, the Potency is reported as “inactive”.
For `Cc1c(C(=O)NCCN(C)C)oc2ccc(S(=O)(=O)N3CCCC3)cc12`, the Potency was “inactive”.
In the case of `COc1cccc(C(=O)N/N=C(\C)c2cccc(NC(=O)c3ccc(F)cc3)c2)c1OC`, the Potency is reported as “inactive”.
With `Cc1nn(CC(=O)N2CCCCC2)c(=O)c2nn(-c3ccccc3)c(C)c12` the Potency was “inactive”.
In the case of `Cc1cccc(C(=O)NCc2nnc(SC(C)C(=O)Nc3nnc(C)s3)n2C)c1` (stereo not drawn), the Potency is reported as “inactive”.
In the case of `Cc1ccc(CN(Cc2cccnc2)C(=S)Nc2cc(Cl)ccc2C)cc1`, the Potency is reported as “inactive”.
With `Cc1ccc2nc(SC(C)C(=O)NCc3ccco3)[nH]c2c1` (stereo not drawn) the Potency was “inactive”.
In the case of `O=C(Cn1cc(C(F)(F)F)ccc1=O)Nc1ccc2c(c1)OCCO2`, the Potency is reported as “inactive”.
With `FC(F)(F)C1CCCN(c2nsc3ccccc23)C1` (stereo not drawn) the Potency was 8.91 µM (active).
With `CCOC(=O)C1=C(CC)Nc2ccccc2N=C1N` the Potency was “inactive”.
In the case of `CC(C)CN(C(=O)CN1CCN(S(=O)(=O)c2ccccc2)CC1)c1c(N)n(CC(C)C)c(=O)[nH]c1=O`, the Potency is reported as “inactive”.
With `Cc1ccc(NC(=O)C2CCC(C(C)(C)C)CC2)cc1S(=O)(=O)N1CCOCC1` (stereo not drawn) the Potency was “inactive”.
For `COC(=O)c1ccc(CNC(=O)c2ccc3oc(C(C)C)nc3c2)cc1`, the Potency was “inactive”.
With `CCOC(=O)c1sc(C)c2c1NC(C)(c1cccc3ccccc13)NC2=O` (stereo not drawn) the Potency was “inactive”.
In the case of `CC1c2nc3ccccc3n2C(CC(=O)NCCCN2CCOCC2)C(=O)N1Cc1ccccc1` (stereo not drawn), the Potency is reported as “inactive”.
In the case of `O=C(O)CCCn1cc(NC(=O)COc2cccc(Cl)c2)cn1`, the Potency is reported as “inactive”.
With `O=c1[nH][nH]c2c1[C@H](c1ccc(Cl)cc1)O[C@H](CCc1ccccc1)C2` the Potency was “inactive”.
For `COc1ccc(-c2ccc3c(c2)[C@@H]2C[C@H](N(C)S(=O)(=O)c4ccccc4)[C@H]([C@H](C)O)C(=O)N2CC3)cc1`, the Potency was “inactive”.
For `O=C(CN1CCN(c2ncccn2)CC1)Nc1ccccc1C(F)(F)F`, the Potency was “inactive”.
For `O=C(OCC(=O)N1CCN(c2ccccc2)CC1)c1ccc([N+](=O)[O-])s1`, the Potency was 39.8 µM (active).
In the case of `CC[C@]1(C(=O)OC)[C@H]2C(=O)N(C)C(=O)[C@H]2[C@H]2CN(C)C(=NCc3ccccc3)N21`, the Potency is reported as “inactive”.
In the case of `COc1cccc(C(C(=O)NC2CCCC2)N(C(=O)c2ccco2)c2cccc(C(C)=O)c2)c1OC` (stereo not drawn), the Potency is reported as “inactive”.
With `CCOc1ccc(NC(=O)c2ccc(NC(=O)C3CCCO3)cc2)cc1` (stereo not drawn) the Potency was “inactive”.
With `O=S1(=O)CCOC[C@H](CC2CCCCC2)N1Cc1ccc(F)cc1` the Potency was “inactive”.
In the case of `O=C(O)COc1ccc(/C=N/O)cc1Br`, the Potency is reported as “inactive”.
In the case of `O=C(Nc1cccc2ccccc12)c1onc2c1CCCC2`, the Potency is reported as 14.1 µM (active).
In the case of `CCC1=C(OC(=O)N(CC)CC)N2C(=O)OC(=NCCc3c[nH]c4ccccc34)[C@]2(C)[C@H]2C1=CC[C@H]1C(=O)N(CC)C(=O)[C@H]12`, the Potency is reported as “inactive”.
